Source: PubChem (National Center for Advancing Translational Sciences (NCATS))
MARV entry inh – qHTS for Inhibitors of binding or entry into cells for Marburg Virus; Potency, µM (doses to about 49.2 µM), for the others: at the highest dose activity change, negative = inhibition, most hits filed as inhibitors; Marburg virus pseudotype entry/binding inhibition, cell-based; 6.5% of 18,000 active
LASV entry inh – qHTS for Inhibitors of binding or entry into cells for Lassa Virus. AID 720533, 2013. 4.1% of 18,000 active. Lassa virus pseudotyped entry inhibition, cell-based qHTS. Potency, µM (top dose mostly 49.2 µM), for inactives: top-dose activity change, negative = inhibition, most hits filed as inhibitors
An asterisk follows results filed as active; ! = a repeat was not active; [ ] = remark or other dose. Compounds with a hit are over-represented: about 8% of the library has one in this group of screens. The call rests on the fitted dose curve; tested in HEK293 cells. On the % scale 0 is the no-effect control and ±100 the full control effect; potency means the concentration at half of the fitted maximal effect.

`COC(=O)C1=C(C(=O)OC)[C@@H]2N(Cc3ccccc3)c3ccccc3[C@@]23C[C@@H](CO)N(C(=O)CC(C)C)C3=N1` gave MARV entry inh -38%[8.59 µM] and LASV entry inh -1%[8.59 µM].
`COc1ccc(CNC(=O)c2ccc(-c3cc(-c4nnc(C)o4)ccc3C)cc2)cc1` gave MARV entry inh -34%.
`CC(C)/C(O)=C1/C(=O)OC(c2ccoc2)[C@@]2(C)C(O)C(O)[C@@]34OC5(C)OC67CC(C)(C(O)[C@@]6(O)C(O)[C@@]3(O5)C12)C(CC(=O)O)[C@@]74C` (some centres undefined) gave MARV entry inh -3% and LASV entry inh -3%.
`O=c1c(-c2ccccc2)c1-c1ccccc1` gave MARV entry inh 14µM* and LASV entry inh 7.1µM*.
For O=C(O)c1cc(N(Cc2ccccc2O)Cc2cc(O)ccc2O)ccc1O the results were MARV entry inh 20µM*! and LASV entry inh inconclusive.
For CC[C@@]1(O)CC(O)c2c(cc3c(c2O)C(=O)c2c(O)ccc(O)c2C3=O)C1C(=O)OC (some centres undefined) the results were MARV entry inh -20% and LASV entry inh 6%.
Screening COC(=O)NCC=Cc1nc(CCCO)co1 returned MARV entry inh -24%[8.59 µM] and LASV entry inh -24%[8.59 µM].
`CC(CCN1CCCc2nc(C)c(C)cc21)=NOC[C@@H](O)[C@H]1O[C@@H]2OC(C)(C)O[C@H]2[C@@H]1O` gave MARV entry inh -8%[8.59 µM] and LASV entry inh 35%[8.59 µM].
Screening N[C@@H](Cc1ccc(O)c(O)c1)C(=O)O returned MARV entry inh 7.9µM*! and LASV entry inh inconclusive.
Screening CSc1ccc(CN2CCOc3ccc(CN4CCCCC4CO)cc3C2)cc1 (centres undefined) returned MARV entry inh inconclusive and LASV entry inh -6%.
`COC(=O)C[C@H]1c2ccccc2[C@@H]2C(=C[C@@H](C)[C@H]3C(=O)NC(=O)[C@H]32)N1C(=O)OC` gave MARV entry inh 3%[8.59 µM] and LASV entry inh -6%[8.59 µM].
Screening C[C@@]12CC[C@H](O)C[C@@H]1CC[C@H]1[C@H]2CC[C@@]2(C)[C@@H](C3=CC(=O)OC3)CC[C@]12O returned MARV entry inh 1µM* and LASV entry inh 0.89µM*.
COC(=O)C1=C(C(=O)OC)[C@@H]2N(Cc3ccccc3)c3ccccc3[C@@]23CCC(=O)N(CC2CCCCC2)C3=N1 was read as MARV entry inh 11%[8.59 µM] and LASV entry inh 3%[8.59 µM].
For C[C@H]1C(C(=O)N2CCCC2)=Cc2[nH]c(=O)[nH]c2C=C1c1ccccc1 the results were MARV entry inh 18%[8.59 µM] and LASV entry inh 4%[8.59 µM].
CC1(C)CN(C2CCCCC2)C(=O)[C@@H]1CC(=O)Nc1ccc(Br)cc1 was read as MARV entry inh 9% and LASV entry inh -28%.
Screening CN(Cc1cnc2nc(N)nc(N)c2n1)c1ccc(C(=O)N[C@H](CCC(=O)O)C(=O)O)cc1 returned MARV entry inh 32µM* and LASV entry inh -12%[17.8 µM].
Nc1nc(Cl)nc2c1ncn2[C@@H]1O[C@H](CO)[C@@H](O)[C@H]1O was read as MARV entry inh inconclusive and LASV entry inh 32µM*!.
For CCCCNc1ccc(C(=O)OCCN(C)C)cc1 the results were MARV entry inh inconclusive and LASV entry inh -2%.
`CCCCCCCc1cc2ccccc2c2c(C(=O)OC)c(C)c(C(=O)OC)n12` gave MARV entry inh 38%[8.59 µM] and LASV entry inh 13%[8.59 µM].
`C[C@@H]1O[C@H](O[C@H]2C[C@@H](O)[C@@]3(CO)[C@H]4[C@@H](O)C[C@]5(C)[C@@H](C6=CC(=O)OC6)CC[C@]5(O)[C@H]4CC[C@]3(O)C2)[C@@H](O)[C@H](O)[C@@H]1O` gave MARV entry inh inconclusive and LASV entry inh 3.2µM*.
Cc1cc2c(c(=O)o1)[C@H]1O[C@](c3ccsc3)(Cc3c1ccc1ccccc31)O2 was read as MARV entry inh inconclusive and LASV entry inh 13%[8.59 µM].
For FC(F)(F)c1ccc(-c2nc(-c3ccccc3)oc2Nc2ccc3ccccc3c2)cc1 the results were MARV entry inh 32%[8.59 µM].
Screening CC(C)[C@H]1COc2cc(Br)ccc2S(=O)(=O)N1C(=O)c1ccc(F)cc1F returned MARV entry inh 26% and LASV entry inh -5%.
O=C(OC1CNC(C#Cc2cc3ncnc(Nc4ccc(OCc5cccc(F)c5)c(Cl)c4)c3s2)C1)N1CCOCC1 (centres undefined) was read as MARV entry inh 13µM* and LASV entry inh inconclusive.
For O=C(c1cccs1)N1C[C@H](n2cc(C3CC3)nn2)[C@H](O)C[C@@H]1c1ccccc1 the results were MARV entry inh 14% and LASV entry inh 9%.
Screening O=c1cc(-c2ccc(O)cc2)oc2cc(O[C@H]3OC(CO)C(O)C(O)C3O)cc(O)c12 (some centres undefined) returned MARV entry inh 66% and LASV entry inh 44%.
`CC(CCN1CCCc2nc(C)c(C)cc21)=NO[C@H](C)c1cn([C@@H]2COC[C@@H]2O)nn1` gave MARV entry inh 7%[8.59 µM].
Screening C=CCOC(=O)N[C@H](c1cccc(OC)c1)[C@H](C)C=CCC(=O)OC returned MARV entry inh 15%[8.59 µM].
For CCOC(=O)CCC(=O)O[C@H]1[C@H](O[C@@H]2[C@@H](C)[C@H](O[C@H]3C[C@@](C)(OC)[C@@H](O)[C@H](C)O3)[C@@H](C)C(=O)O[C@H](CC)[C@@](C)(O)[C@H](O)[C@@H](C)C(=O)[C@H](C)C[C@@]2(C)O)O[C@H](C)C[C@@H]1N(C)C the results were MARV entry inh 8% and LASV entry inh 1%.
CN(C)Cc1ccccc1-c1cncnc1NCc1ccccc1 was read as MARV entry inh -25% and LASV entry inh -5%.
For Cc1cccc(CN2CCN(C(c3ccccc3)c3ccc(Cl)cc3)CC2)c1 (centres undefined) the results were MARV entry inh 7.1µM* and LASV entry inh inconclusive.
Cc1cc(OCc2cn(CC(=O)c3ccc(O)cc3)nn2)cc(C)c1C was read as MARV entry inh 22% and LASV entry inh inconclusive.
For COC1=C[C@H](C(=O)NCCOC(C)=O)[C@@]2(C)Cc3ccccc3[C@@H]2CC1=O the results were MARV entry inh -10%[8.59 µM] and LASV entry inh -15%[8.59 µM].
Cc1cc(C)c(N(Cc2ccccc2)S(=O)(=O)c2ccc(OCCNC(=O)c3cc4ccccc4o3)cc2)c(C(=O)NO)c1 was read as MARV entry inh 5µM* and LASV entry inh 13µM*.
c1ccc(-c2[nH]ncc2-c2ccnc(-c3ccc(OCCN4CCOCC4)cc3)c2)nc1 was read as MARV entry inh -19% and LASV entry inh -14%.
`CC(=O)Nc1ccc(-c2c(C)cc3oc(=O)cc(-c4ccccc4)c3c2C)cc1` gave MARV entry inh -22% and LASV entry inh 7.9µM*.
For O=c1cc(-c2ccccc2Cl)oc2c(NS(=O)(=O)c3cc(Cl)cc(Cl)c3O)ccc(O)c12 the results were MARV entry inh inconclusive and LASV entry inh 10µM*.
`Cc1cc(C(=O)NCc2nnc3n2CCN(Cc2ccc(C)c(C)c2)CC3)c(C)o1` gave MARV entry inh -15% and LASV entry inh -14%.
For C=C(C)[C@]12C[C@@H](C)[C@@]34O[C@](Cc5ccccc5)(O[C@@H]1[C@@H]3C=C(COC(=O)Cc1ccc(O)c(OC)c1)C[C@]1(O)C(=O)C(C)=C[C@@H]41)O2 the results were MARV entry inh 16µM* and LASV entry inh inconclusive.
CCN(CC)CCNC(=O)c1cnn(-c2nccc(-c3cc4ccccc4o3)n2)c1C was read as MARV entry inh 13µM* and LASV entry inh inconclusive.
For CO[C@H](C1CCCCC1)[C@H](C)C=CCC(=O)OCCCc1ccccc1 the results were MARV entry inh 5%[8.59 µM].
CCCCCCCCCCCCCCCC[N+](C)(C)CCN(Cc1ccc(OC)cc1)c1ncccn1 was read as MARV entry inh -11%[17.8 µM] and LASV entry inh 4%[17.8 µM].
For Oc1cc2c(cc1O)[C@H]1c3ccccc3CN[C@H]1CC2 the results were MARV entry inh 25µM* and LASV entry inh inconclusive.
